SMILES strings stand for the structures. Out of some 1,200 compounds screened, about 480 (40%) were called active. Inconclusive results (about 29%) are left out. The list shows a part of the results. Unmarked numbers belong to inactive results. The call rests on the fitted dose curve; in most records, active means well fitted inhibition curve with a large enough effect; inconclusive means small, poorly fitted or top-dose-only effect; inactive means no such curve, though single readings can be large or run the other way.
On the % scale 0 is the no-effect control and ±100 the full control effect; potency means the concentration at half of the fitted maximal effect.

This experiment in a line: qHTS Assay to Find Inhibitors of Chronic Active B-Cell Receptor Signaling: Hit Validation in Primary Screen. Further: nearly all actives have a fitted effect of over 75% in size. The settings on record: ABC-DLBCL IkB-luc/CBR ratio luminescence, 4 h; series mostly up to 46.1 µM; activity change, negative = inhibition: at the top concentration. In a few lines:
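Concentration series (3 nM to 46 uM) tested on TMD8 cells induced with doxycycline for 4 h. Filter-corrected green (IkBa fusion) over red (unfused) luciferase signal; Data were normalised to 10 uM MG-132 and untreated cell wells.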
Background: qHTS replaces the single test concentration by a dilution series.
Regarding `CCCc1nnc(NC(=O)CCC(=O)NCCc2ccc(OC)c(OC)c2)s1`, the “activity change, negative = inhibition” value is -8.23%.
As to `CC(=O)c1ccsc1-c1c(C)cc2oc(=O)cc(-c3ccccc3)c2c1C`, the “activity change, negative = inhibition” value is -17.2%.
As for `NNC(=O)/C(=C\c1ccco1)NC(=O)c1ccco1`, the “activity change, negative = inhibition” value is -4.29%.
Take `COc1ccc(CNC(=O)COc2ccc(C(=O)c3ccc(F)cc3)cc2)cc1`: the Potency was 3.26 µM (active).
With `Fc1ccc(NC(=S)N/N=C/c2ccc(F)c(F)c2)cc1`, the “activity change, negative = inhibition” value was 32.7%.
As to `O=C(Oc1ccc2ccc(OC(=O)N3CCOCC3)cc2c1)N1CCOCC1`, the “activity change, negative = inhibition” value was -7.41%.
As for `COc1cc(C(=O)c2cocc2C(=O)c2ccc3c(c2)OCO3)cc(OC)c1OC`, the Potency was 14.6 µM (active).
Still for that read-out and setting: the same measure for `O=c1[nH]c(-c2ccccn2)nc2sc(-c3ccccc3)cc12`: 2.31 µM (active); for `CCN1C(=O)c2cccc3c(S(=O)(=O)Nc4nc(C)cs4)ccc1c23`: 3.66 µM (active).
Regarding `COc1cc2c(cc1OC)C(C)N(C(=O)c1cc(C)on1)CC2` (configuration not stated), the Potency was 5.8 µM (active).
Turning to `CCCN1C(=O)C(=O)c2cc(Cl)ccc21`, the Potency was 18.4 µM (active).
On the same count and under the same terms, the result for `COc1ccccc1N1CCN(C(=O)C2c3ccccc3Oc3ccccc32)CC1` reads 16.4 µM (active).
In the case of `O=C(COc1ccccc1-c1ccccc1)N/N=C/c1ccc2ccccc2c1`, the Potency was 0.651 µM (active).
As to `Cc1cccc(NC(=S)NNC(=O)CCn2cc(C)cn2)c1`, the “activity change, negative = inhibition” value is -3.27%.
Take `O=C(Nc1ncc(Cc2ccc(SC(F)F)cc2)s1)c1ccccc1`: the Potency was 18.4 µM (active).
On the same count and under the same terms, the result for `COc1ccc(C2CC(c3c(O)cc(C)oc3=O)=NCCS2)c(OC)c1` (configuration not stated) reads 1.16 µM (active).
For `Cc1[nH]n(C(N)=S)c(=O)c1N=Nc1ccc2ccccc2c1`, the “activity change, negative = inhibition” value is -7.55%.
The same measure, in the same setting: the same measure for `O=C(COc1ccccc1-c1ccccc1)NN=C1CCCC1`: -6.57%.
As to `CCOc1ccccc1C1C2=C(COC2=O)Nc2cc3c(cc21)OCO3` (configuration not stated), the Potency is 1.3 µM (active).
Still for that read-out and setting: the same measure for `COc1ccc(C(=O)n2c(-c3ccco3)nc3ccccc32)cc1`: 18.4 µM (active); for `COc1ccc(Nc2cc(C)nc(-n3nc(C)cc3C)n2)cc1`: 7.31 µM (active).
With `CCCOc1ccccc1C1CC(=O)Nc2cc3c(cc21)OCCO3` (configuration not stated), the Potency was 7.31 µM (active).
Take `CCOC(=O)c1ccc(-c2c(-c3cc(OC)c(OC)c(OC)c3)noc2C)cc1F`: the Potency was 8.2 µM (active).
The same measure, in the same setting: the result for `COc1cc(OC)cc(C(=O)N[C@H](C(=O)Nc2nc3ccccc3[nH]2)C(C)C)c1` reads 1.84 µM (active).
As for `CCNC(=S)NNc1ccccc1`, the “activity change, negative = inhibition” value was -3.97%.
On to `O=C(/C=C\c1ccco1)Nc1cc([N+](=O)[O-])ccc1F`, for which the Potency is 1.84 µM (active).
`O=C(c1cc([N+](=O)[O-])ccc1N1CCOCC1)N1CCN(c2ccccc2)CC1`: the Potency was 3.26 µM (active).
Turning to `CCc1ccc(N2CC(C(=O)OCC(=O)Nc3ccccc3C)CC2=O)cc1` (configuration not stated), the “activity change, negative = inhibition” value is -2.86%.
On to `S=C(Nc1ccccc1)Nc1nccs1`, for which the “activity change, negative = inhibition” value was -19.7%.
Still for that read-out and setting: the result for `CCCCOc1ccc2c(C)cc(=O)oc2c1OCCCC` reads -11.1%; that for `Cc1ccc(Cl)cc1NC(=S)N/N=C/c1cccc2ccccc12`, 94.8%.
In the case of `COc1ccc(C2=Nn3c(nnc3C3CCCCC3)SC2)cc1OC`, the Potency is 2.31 µM (active).
Turning to `Cc1[nH]n(C(N)=S)c(=O)c1N=Nc1ccc([N+](=O)[O-])cc1Cl`, the “activity change, negative = inhibition” value is 65.2%.
Regarding `C/C(=N\NC(=S)NC1CCCCC1)c1ccc(C)o1`, the “activity change, negative = inhibition” value is -3.17%.
As for `N#Cc1c(NC(=O)/C=C/c2ccco2)sc2c1CCCC2`, the Potency was 1.3 µM (active).
The same measure, in the same setting: the result for `Cn1cccc1/C=C1\SC(=Nc2ccc(O)cc2)NC1=O` reads 1.03 µM (active).
With `O=C(Nc1ccc([N+](=O)[O-])cc1)Nc1ccon1`, the Potency was 8.2 µM (active).
As for `CCOc1cc(NC(=O)CCl)c(OCC)cc1NC(=O)CCl`, the Potency was 5.8 µM (active).
Take `FC(F)(F)c1nnc2ccc(Cl)nn12`: the “activity change, negative = inhibition” value is 2.64%.
For `COc1ccc(/C=N/NC(=O)c2[nH]c3ccc(Br)cc3c2-c2ccccc2)cc1`, the Potency is 0.231 µM (active).
Consider `C(=N\Nc1nc2ccccc2[nH]1)/C1CCCCC1`, for which the “activity change, negative = inhibition” value is 2.77%.
For `Oc1ccc(-c2nc3cnccn3c2Nc2ccc3c(c2)OCCO3)cc1`, the Potency is 23.1 µM (active).
As for `Cc1cccc(NS(=O)(=O)c2ccc(-c3cnc(C4CC4)o3)cc2)c1C`, the Potency is 0.92 µM (active).
As to `Cc1ccc(NC(=S)NNC(C)(C)C)cc1`, the “activity change, negative = inhibition” value was -1.5%.
The same measure, in the same setting: the result for `COCCNC(=S)N/N=C(\C)c1ccccc1F` reads -7.26%.
As to `COc1ccccc1C1=NOC(COc2ccc3c(C)cc(=O)oc3c2)C1` (configuration not stated), the Potency is 8.2 µM (active).
On the same count and under the same terms, the same measure for `COc1ccc(OC)c(/C=C/c2ccc3cccc(O)c3n2)c1`: 20.6 µM (active); for `COc1cccc(N2CCN(C(=O)c3ccc(CS(=O)c4ccc(Cl)cc4)o3)CC2)c1` (configuration not stated): 23.1 µM (active).
Regarding `CC1CCCCN1C(=S)NC(=O)c1cccs1` (configuration not stated), the “activity change, negative = inhibition” value is -6.25%.
Take `O=C1CC(c2ccccc2)Cc2nc3ncnn3cc21` (configuration not stated): the “activity change, negative = inhibition” value was -0.669%.
In the case of `O=C(N/N=C/C(Br)=C\c1ccccc1)c1n[nH]c2c1CCC2`, the Potency was 2.06 µM (active).
As for `COc1cc2c(c(OC)c1OC)-c1ccc(N(C)CC(OC)OC)c(=O)cc1[C@@H](NC(C)=O)CC2`, the Potency is 5.8 µM (active).
Still for that read-out and setting: the result for `CCOC(=O)c1[nH]c(C)c(C(=O)c2cc(F)ccc2F)c1C` reads 11.6 µM (active); that for `CCCCC[C@H](O)/C=C/[C@@H]1[C@@H](C/C=C\CCCC(=O)OC)[C@@H](O)C[C@H]1O`, 0.103 µM (active).
On the same count and under the same terms, the result for `CCCCC[C@H](O)/C=C/[C@@H]1[C@@H](C/C=C\CCCC(=O)O)[C@@H](O)C[C@H]1O` reads 2.91 µM (active); that for `Cc1ccc(C(=O)c2cc([N+](=O)[O-])ccc2N2CCOCC2)c(C)c1`, 4.61 µM (active).
Take `O=Cc1ccccc1OCCOc1ccccc1C=O`: the Potency is 20.6 µM (active).
On the same count and under the same terms, the same measure for `CCC1=Nc2cc(C(=O)NCc3ccco3)ccc2Sc2ccc(Cl)cc21`: 2.91 µM (active).
`Cc1cccc(C)c1OCC(=O)N/N=C/C=C/c1ccco1`: the “activity change, negative = inhibition” value was -9.1%.
`Cc1cnn(CCC(=O)NNC(=S)NCC(C)C)c1`: the “activity change, negative = inhibition” value was -5.82%.
For `COc1cc(OC)cc(C(=O)N2CC(=O)Nc3ccccc32)c1`, the Potency is 14.6 µM (active).
As for `CCn1c(O)c(N=NC(=S)NCC2CCCO2)c2ccccc21` (configuration not stated), the “activity change, negative = inhibition” value was 73.4%.
Consider `COc1ccc(/C=N/NC(=O)COc2ccccc2-c2ccccc2)cc1`, for which the Potency is 2.59 µM (active).
With `Cc1ccccc1OCCc1c(C)[nH]c(=S)[nH]c1=O`, the Potency was 11.6 µM (active).
On the same count and under the same terms, the result for `O=C(CCl)Nc1cccc(S(=O)(=O)NC2=NCCCCC2)c1` reads 8.2 µM (active).
In the case of `COc1ccc(C(=O)/C=C/c2ccc(O)cc2)c2c1CC(O)C(C)(C)O2` (configuration not stated), the Potency is 20.6 µM (active).
With `O=C(c1ccc(Br)cc1)c1cc([N+](=O)[O-])ccc1N1CCCCC1`, the Potency is 2.31 µM (active).
For the molecule `Nc1ncnc2c1ncn2[C@@H]1O[C@H](CNC(=O)[C@@H]2CCCN2S(=O)(=O)c2ccc(F)cc2)[C@@H](O)[C@H]1O`, the “activity change, negative = inhibition” value is -11%.
Take `O=S1(=O)N=C(Nc2nc3c(s2)CCCC3)c2ccccc21`: the Potency was 7.31 µM (active).
Still for that read-out and setting: the result for `COc1cc(-c2noc(C)c2-c2ccc3[nH]ccc3c2)cc(OC)c1OC` reads 14.6 µM (active).
Take `CCN(CC)c1ccc(/C=N/N=C(N)N)c(O)c1`: the Potency is 10.3 µM (active).
As for `CCOC(=O)c1c(C=O)c2sc(C)cc2n1C`, the “activity change, negative = inhibition” value is 42.4%.
As to `CCCCC(=O)O[C@]1(C(=O)CO)CC[C@H]2[C@@H]3CCC4=CC(=O)CC[C@]4(C)[C@H]3[C@@H](O)C[C@@]21C`, the “activity change, negative = inhibition” value was -25.2%.
Take `O=C(Cc1ccc(-n2c(=O)c3ccccc3n(Cc3ccccc3Cl)c2=O)cc1)NCC1CCCO1` (configuration not stated): the Potency was 2.59 µM (active).
For `O=C(N/N=C/C(Br)=C\c1ccccc1)c1ccc2nc[nH]c2c1`, the “activity change, negative = inhibition” value is 35.2%.
As to `COc1cccc2sc(Nc3nnc(-c4ccccc4Cl)o3)nc12`, the Potency was 8.2 µM (active).
For `CC(C)(C)NNC(=S)Nc1cccc(C(F)(F)F)c1`, the “activity change, negative = inhibition” value was -1.75%.
On to `CCCC(=O)Nc1ncnc2c1ncn2[C@@H]1O[C@@H]2COP(=O)(O)O[C@H]2[C@H]1OC(=O)CCC`, for which the “activity change, negative = inhibition” value is -15.4%.
Still for that read-out and setting: the same measure for `CC(C)Sc1ccccc1C(=O)Nc1ccc2c(c1)n(C)c(=O)n2C`: 113%.
As to `Cc1cc(NC(=O)CSc2nc3ccccc3c(=O)n2C2CCCC2)no1`, the Potency was 4.61 µM (active).
`O=C(CNCc1ccccc1)Nc1ccc(Oc2ccccc2)cc1`: the “activity change, negative = inhibition” value was -2.09%.
Turning to `COC(=O)c1ccc(Oc2cc(C)nc(-n3nc(C)cc3C)n2)cc1`, the Potency is 3.26 µM (active).
With `Cc1ccc(CCC(=O)Nc2ncc(Cc3cccc(Cl)c3Cl)s2)o1`, the Potency is 0.231 µM (active).
In the case of `Cc1csc(N/N=C/c2ccccn2)n1`, the “activity change, negative = inhibition” value was -0.0966%.
As for `C/C(=N\NC(=O)COc1ccccc1-c1ccccc1)c1ccccn1`, the “activity change, negative = inhibition” value was 41.6%.
Regarding `CN(CC(=O)Nc1ccc2c(c1)OCCO2)Cc1nc2ccccc2c(=O)[nH]1`, the “activity change, negative = inhibition” value was -16.8%.
For the molecule `COc1cccc(N2CC(O)=C(c3nc4ccccc4s3)C2=N)c1`, the Potency was 23.1 µM (active).
The same measure, in the same setting: the result for `O=C(N/N=C/c1ccc(Cl)cc1)c1n[nH]c2c1CCCC2` reads 2.06 µM (active).
As to `CN(C)c1ccc(-c2nn3c(-c4ccccc4Cl)nnc3s2)cc1`, the Potency is 2.91 µM (active).
On to `COc1ccc(NC(=S)NC(=O)/C=C/c2ccco2)cc1`, for which the “activity change, negative = inhibition” value is -12.3%.
With `COC(=O)c1[nH]c2c(c1C)C(=O)CC(c1ccccc1)C2` (configuration not stated), the Potency was 1.3 µM (active).
With `COc1ccc(N(CC(=O)NC2CCCC2)C(=O)Cn2nnc(-c3ccc(OC)c(OC)c3)n2)c(OC)c1`, the “activity change, negative = inhibition” value is -8.97%.
Consider `Oc1c(CN2CCN(c3ccccc3)CC2)cc(Br)c2cccnc12`, for which the “activity change, negative = inhibition” value was -2.8%.
As for `COc1cc2c(cc1OC)C(c1ccc(OC)c(OC)c1OC)CC(=O)N2` (configuration not stated), the Potency is 23.1 µM (active).
On the same count and under the same terms, the result for `COc1ccc(-c2cnc3c(c2)CCC3(C#N)C#N)cc1` reads 3.66 µM (active); that for `CCc1cc2c(=O)[nH]c(-c3ccccn3)nc2s1`, 14.6 µM (active).
Take `Cc1[nH]n(C(N)=S)c(=O)c1N=Nc1cccc(Cl)c1`: the “activity change, negative = inhibition” value was -15.4%.

For the origin of these results see PubChem BioAssay AID651558 (National Center for Advancing Translational Sciences (NCATS), 2012).
